Records with an inconclusive call do not appear. Activity calls are given as the source filed them. Unless noted, the call rests on the fitted dose curve; in most records, active means well fitted curve in the direction sought with a large enough effect in the repeat runs; inconclusive means weak or mixed curves; inactive means no such curve, though single readings can be large; an effect the other way counts as inactive or inconclusive.
Columns and labels:
[1] = qHTS assay for small molecule agonists of the p53 signaling pathway (AID 651631; calls by dose curve; further: nearly all actives have a fitted effect of over 15% in size)
Outline: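 Fluorescence intensity from cleaved LiveBLAzer B/G substrate (2 h, room temperature) served as the signal. Beforehand, HCT-116 reporter cells bearing p53 response elements were treated 16 h at 37 °C with DMSO-dissolved compounds.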

[2] = qHTS assay for small molecules that induce genotoxicity in human embryonic kidney cells expressing luciferase-tagged ATAD5 (AID 651632); further: nearly all actives have a fitted effect of over 15% in size
Outline: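 HEK293T cells carrying a luciferase reporter tagged to ATAD5 were exposed to compound or DMSO vehicle for 16 hr at 37C, 5% CO2. Amplite was added, and after 30 min at room temperature luciferase activity was read as a marker of ATAD5 induction.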

[3] = qHTS assay for small molecule agonists of the p53 signaling pathway - cell viability (AID 651633; calls by dose curve;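 further: p53RE-bla HCT reporter cells with a stable beta-lactamase p53 reporter; series mostly up to about 83 µM; nearly all actives have a fitted effect of over 30% in size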)
Outline: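 p53RE-bla cells, seeded at 4,000 per well and rested 5 h at 37 C/5% CO2, received compounds in DMSO for 16 h at 37 C. CellTiter-Glo was then added, and luminescence was read after 30 min at room temperature to gauge cytotoxicity.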

[4] = qHTS assay for small molecules that induce genotoxicity in human embryonic kidney cells expressing luciferase-tagged ATAD5 - cell viability (AID 651634; calls by dose curve; further: nearly all actives have a fitted effect of over 25% in size)
Outline: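 HEK293T cells expressing luciferase-tagged ATAD5 were exposed to compound or DMSO for 15.5 hr at 37C, 5% CO2. Viability was then read as live-cell protease activity by CellTiter-Fluor fluorescence after 30 min at 37C.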

[5] = qHTS assay for small molecule disruptors of the mitochondrial membrane potential - cell viability (AID 720634; calls by dose curve; further: nearly all actives have a fitted effect of over 20% in size; further: potency means the concentration at half of the fitted maximal effect;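 on activity change, negative = cytotoxicity: human HepG2 liver cancer cells; series mostly up to about 83 µM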)
Outline: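 HepG2 cells seeded overnight at 37 C, then exposed to compound or DMSO for 1 hr at 37 C, 5% CO2. m-MPI dye added, then CellTiter-Glo for 30 min at room temperature; viability read as ATP luminescence.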

[6] = qHTS assay for small molecule disruptors of the mitochondrial membrane potential (AID 720635); further: potency means the concentration at half of the fitted maximal effect
Outline: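 HepG2 cells (2,000/well) attached overnight at 37C, then took compound for 1 hr at 37C, 5% CO2. Mito-MPS dye was added for 30 min; fluorescence was read at 490/535 nm (monomers) and 540/590 nm (aggregates).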

[7] = qHTS assay to test for compound auto fluorescence at 590 nm (red) in HepG2 cells (AID 720674)
Outline: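 Intrinsic compound fluorescence in the red window (Ex/Em 540/590 nm) is measured in attached HepG2 cells exposed for 1 hr, DMSO vehicle as baseline, benchmarked to Rose Bengal sodium.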

[8] = qHTS assay to test for compound auto fluorescence at 460 nm (blue) in HEK293 cells (AID 720678); further: potency means the concentration at half of the fitted maximal effect
Outline: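 Measured: blue fluorescence (Ex 405/Em 460 nm) of compound-treated HEK293 cells, incubated overnight at 37C with 5% CO2 and scaled to triamterene equivalents.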

[9] = qHTS assay to test for compound auto fluorescence at 590 nm (red) in HEK293 cells (AID 720679)
Outline: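 Using HEK293 cells at 2,000 per well, the screen added 23 nL of each compound after cell attachment and incubated overnight (37C, 5% CO2). The plate reader then captured red-label fluorescence, Ex/Em 540/590nm.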

[10] = qHTS assay to test for compound auto fluorescence at 535 nm (green) in HepG2 cells (AID 720675)
On the % scale 0 is the no-effect control and ±100 the full control effect; tags describe the fitted curve by direction and shape or compound fluorescence and quenching.

CC(C)CCCCCCN
inactive: Potency [1] | Potency [2] | Potency [3] | Potency [4] | Potency [5] | Potency [6] | outcome [7] | Potency [8] | outcome [9]

Nc1ccc2cc(S(=O)(=O)O)ccc2c1
inactive: Potency [1] | Potency [2] | Potency [3] | Potency [4] | Potency [5] | Potency [6] | outcome [7] | outcome [9]
active: Potency [8] 31.6 µM [fluorescent]

FC(F)(F)C(F)(F)C(F)(F)C(F)(F)C(F)(F)C(F)(F)C(F)(F)C(F)(F)C(F)(F)C(F)(F)F
inactive: activation [1] -5.47% [at 8.3 µM] | activation [2] 3.4% [at 8.08 µM] | activity change, negative = cytotoxicity [3] -19.5% [at 8.08 µM] | activity, negative = cytotoxicity [4] 13.6% [at 8.08 µM] | activity change, negative = cytotoxicity [5] 3.63% [at 8.08 µM] | ratio activity, negative = MMP loss [6] 21.5% [at 8.08 µM] | fluorescence, relative to Rose Bengal [7] 0.158% [at 9.17 µM] | fluorescence, % of fluorescein control [10] -0.0906% [at 9.17 µM] | fluorescence, % of triamterene [8] -0.0034% [at 9.17 µM] | fluorescence, % of fluorescent control [9] -0.155% [at 9.17 µM]

CSc1nc(NC2CC2)nc(NC(C)(C)C)n1
active: Potency [6] 8.63 µM
inactive: Potency [1] | Potency [2] | Potency [3] | Potency [4] | Potency [5] | outcome [7] | Potency [8] | outcome [9]

CC(=O)O[C@H](CC(=O)[O-])C[N+](C)(C)C
inactive: Potency [1] | Potency [2] | Potency [3] | Potency [4] | Potency [5] | Potency [6] | outcome [7] | outcome [10] | outcome [9]

Cc1cc(C)cc(OCC2CNC(=O)O2)c1 (stereo not given)
inactive: Potency [1] | Potency [2] | Potency [3] | Potency [4] | Potency [5] | Potency [6] | outcome [7] | outcome [10] | Potency [8]

Nc1cc(C(Cl)=C(Cl)Cl)c(S(N)(=O)=O)cc1S(N)(=O)=O
inactive: Potency [1] | Potency [2] | Potency [3] | Potency [4] | Potency [5] | Potency [6] | outcome [7] | outcome [10] | Potency [8] | outcome [9]

CCCCCCC(CCCCCCCCCCC(=O)OCC(COC(C)=O)OC(C)=O)OC(C)=O (stereo not given)
inactive: Potency [1] | Potency [2] | Potency [3] | Potency [4] | Potency [5] | Potency [6] | outcome [7] | Potency [8] | outcome [9]

COC(C(=O)O)c1ccccc1 (stereo not given)
inactive: Potency [1] | Potency [2] | Potency [3] | Potency [4] | Potency [5] | Potency [6] | outcome [7] | outcome [10] | Potency [8] | outcome [9]

O=C(O)c1ccccc1S
inactive: Potency [1] | Potency [2] | Potency [3] | Potency [4] | Potency [5] | Potency [6] | outcome [7] | outcome [10] | Potency [8]

Nc1nc2c(ncn2CCC(CO)CO)c(=O)[nH]1
inactive: Potency [1] | Potency [2] | Potency [3] | Potency [4] | Potency [5] | Potency [6] | outcome [7] | outcome [10] | Potency [8]

CCCCCCOC(=O)c1ccccc1O
inactive: Potency [1] | Potency [2] | Potency [3] | Potency [4] | Potency [5] | outcome [7] | outcome [10] | Potency [8] | outcome [9]

OCCCCCCO
inactive: Potency [1] | Potency [2] | Potency [3] | Potency [4] | Potency [5] | outcome [7] | outcome [10] | Potency [8] | outcome [9]

NC(=O)Nc1nc2ccccc2[nH]1
inactive: Potency [1] | Potency [2] | Potency [3] | Potency [4] | Potency [5] | outcome [7] | outcome [10] | Potency [8] | outcome [9]

COC(=O)CCCC(=O)O
inactive: Potency [1] | Potency [2] | Potency [3] | Potency [4] | Potency [5] | outcome [7] | outcome [10]

CCC(C)OC(=O)N1CCCCC1CCO (stereo not given)
inactive: Potency [1] | Potency [2] | Potency [3] | Potency [4] | Potency [5] | outcome [7] | Potency [8] | outcome [9]

CC(C)COC(=O)c1ccccc1O
inactive: Potency [1] | Potency [2] | Potency [3] | Potency [4] | Potency [5] | outcome [7] | outcome [10] | Potency [8] | outcome [9]

CCC(=O)c1cccc(Cl)c1
inactive: Potency [1] | Potency [2] | Potency [3] | Potency [4] | Potency [5] | outcome [7] | outcome [10] | outcome [9]

CCCCc1ccc2cccc(S(=O)(=O)O)c2c1
inactive: Potency [1] | Potency [2] | Potency [3] | Potency [4] | Potency [5] | outcome [7] | outcome [10] | Potency [8] | outcome [9]

CCCCc1ccc(N)cc1
inactive: Potency [1] | Potency [2] | Potency [3] | Potency [4] | Potency [5] | outcome [7] | outcome [10] | Potency [8] | outcome [9]

CCN1CCCC1CNC(=O)c1cc(S(N)(=O)=O)ccc1OC (stereo not given)
inactive: Potency [1] | Potency [2] | Potency [3] | Potency [4] | Potency [5] | outcome [7] | outcome [10] | Potency [8]

CN(C)CCOC(c1ccc(Cl)cc1)c1ccccn1 (stereo not given)
active: Potency [5] 5.31 µM
inactive: Potency [1] | Potency [2] | Potency [3] | Potency [4] | outcome [7] | outcome [10] | outcome [9]

C=CCn1c(=O)n([C@@H]2O[C@H](CO)[C@@H](O)[C@H]2O)c2nc(N)[nH]c(=O)c21
inactive: Potency [1] | Potency [2] | Potency [3] | Potency [4] | Potency [5] | Potency [6] | outcome [10] | Potency [8] | outcome [9]

CCCCCCC(=O)OCC
inactive: Potency [1] | Potency [2] | Potency [3] | Potency [4] | Potency [5] | outcome [7] | outcome [10]

CCOC(=O)Nc1ccc2c(c1)N(C(=O)CCN1CCOCC1)c1ccccc1S2
inactive: Potency [1] | Potency [2] | Potency [3] | Potency [4] | Potency [5] | fluorescence, relative to Rose Bengal [7] 0.181% [at 18.6 µM] | fluorescence, % of fluorescein control [10] 0.0633% [at 18.6 µM] | fluorescence, % of triamterene [8] -0.0312% [at 18.6 µM] | fluorescence, % of fluorescent control [9] 0.108% [at 18.6 µM]
